Experiment [1] is described as follows: S16 Schwann cell PMP22 intronic element beta-lactamase assay (AID 624044; calls by dose curve; note: nearly all actives have a fitted effect of over 15% in size). Put shortly:
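Beta-lactamase reporter under a PMP22 intronic regulatory element in stable S16 rat Schwann cells; 24 h compound exposure. 460 nm blue signal normalized between DMSO (0%) and potassium clavulanate, with 535 nm FRET tracking viability; curves classed by r2 and response.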

The subject of experiment [2] is 3D7. Put plainly: qHTS profiling for inhibitors of Plasmodium falciparum proliferation (AID 504749). Note: nearly all actives have a fitted effect of over 60% in size. Note: potency is the fitted concentration of half-maximal effect. Conditions: P. falciparum in erythrocytes, SYBR Green DNA, 72 h; series mostly up to 12.8 µM. Put shortly:
(§1)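 SYBR Green fluorescence of parasite DNA, read after lysis and overnight dark incubation, measured growth over 72 h in erythrocyte culture at 0.3% parasitemia and 2.5% hematocrit. Data normalised to DMSO and 0.29 uM artemisinin, with plate-drift correction.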
On the technique in general: Quantitative high-throughput screening tests each substance at several concentrations.

Experiment [3] deals with ATS189. The description is as above. The following applies: P. falciparum in erythrocytes, SYBR Green DNA, 72 h; series mostly up to 12.8 µM. In a few lines:
as §1

For experiment [4], the system named is ATS95. The experiment is described as above. Conditions: P. falciparum in erythrocytes, SYBR Green DNA, 72 h; series mostly up to 12.8 µM. Put shortly: as §1
For experiment [5], the system named is CP192. The description is as above. The following applies: P. falciparum in erythrocytes, SYBR Green DNA, 72 h; series mostly up to 12.8 µM. Put shortly:
as §1

Experiment [6] relates to CP217. The experiment is described as above. The following applies: P. falciparum in erythrocytes, SYBR Green DNA, 72 h; series mostly up to 12.8 µM. Put shortly: as §1
In experiment [7] the test system is CP238. Described as above. The following applies: P. falciparum in erythrocytes, SYBR Green DNA, 72 h; series mostly up to 12.8 µM. In a few lines: as §1
The test system of experiment [8] is CP247. The description is as above. Conditions: P. falciparum in erythrocytes, SYBR Green DNA, 72 h; series mostly up to 12.8 µM. Put shortly: as §1
Experiment [9] concerns CP250. Described as above. The following applies: P. falciparum in erythrocytes, SYBR Green DNA, 72 h; series mostly up to 12.8 µM. In a few lines: as §1
Experiment [10] deals with CP265. The experiment is described as above. Conditions: P. falciparum in erythrocytes, SYBR Green DNA, 72 h; series mostly up to 12.8 µM. In a few lines: as §1
Experiment [11] relates to CP305. The experiment is described as above. The following applies: P. falciparum in erythrocytes, SYBR Green DNA, 72 h; series mostly up to 12.8 µM. Put shortly:
as §1

In experiment [12] the test system is CP325. The experiment is described as above. The following applies: P. falciparum in erythrocytes, SYBR Green DNA, 72 h; series mostly up to 12.8 µM. Put shortly:
as §1

The test system of experiment [13] is Dd2. Described as above. Conditions: P. falciparum in erythrocytes, SYBR Green DNA, 72 h; series mostly up to 12.8 µM. Put shortly:
as §1

For experiment [14], the system named is FAB9. The experiment is described as above. Conditions: P. falciparum in erythrocytes, SYBR Green DNA, 72 h; series mostly up to 12.8 µM. Put shortly:
as §1

For experiment [15], the system named is N140. The description is as above. Conditions: P. falciparum in erythrocytes, SYBR Green DNA, 72 h; series mostly up to 12.8 µM. In a few lines:
as §1

For experiment [16], the system named is P93_24. The experiment is described as above. Conditions: P. falciparum in erythrocytes, SYBR Green DNA, 72 h; series mostly up to 12.8 µM. In a few lines:
as §1

The test system of experiment [17] is PAD. Described as above. The following applies: P. falciparum in erythrocytes, SYBR Green DNA, 72 h; series mostly up to 12.8 µM. In a few lines: as §1
For experiment [18], the system named is PC15. The description is as above. Conditions: P. falciparum in erythrocytes, SYBR Green DNA, 72 h; series mostly up to 12.8 µM. Put shortly: as §1
Experiment [19] concerns PC49. The experiment is described as above. Conditions: P. falciparum in erythrocytes, SYBR Green DNA, 72 h; series mostly up to 12.8 µM. In a few lines: as §1
For experiment [20], the system named is TAB109. Described as above. Conditions: P. falciparum in erythrocytes, SYBR Green DNA, 72 h; series mostly up to 12.8 µM. Put shortly:
as §1

Results filed as inconclusive are left out. Active and inactive are the calls of the source. Unless noted, calls come from the whole dose curve; as a rule, active = well fitted inhibition curve with a large enough effect; inconclusive = small, poorly fitted or top-dose-only effect; inactive = flat fitted curve, though single readings scatter.

Consider `NS(=O)(=O)c1cc2c(cc1Cl)N[C@@H](C(Cl)Cl)NS2(=O)=O`, for which the Potency entry in experiment [1], in [2], in [3], in [4], in experiment [5] and in experiment [6] was “inactive” each time. For the same compound, the Potency result in experiment [7], in [8], in [9], in experiment [10], in [11] and in [12] was “inactive” throughout. For the same compound, the Potency result in experiment [13], in [14], in [15], in experiment [16], in experiment [17] and in [18] was “inactive” in each case. The Potency entry in experiment [19] and in experiment [20] was “inactive” each time.

In the case of `COCC(=O)Nc1c(I)c(C(=O)NC[C@@H](O)CO)c(I)c(C(=O)N(C)C[C@@H](O)CO)c1I`, the Potency result in [1], in [2], in experiment [3], in experiment [4], in experiment [5] and in [6] was “inactive” in each case. In addition, the Potency result in experiment [7], in experiment [8], in [9], in [10], in [11] and in experiment [12] was “inactive” each time. The Potency result in experiment [13], in experiment [14], in experiment [15], in [16], in [17] and in experiment [18] was “inactive” each time. The Potency result in experiment [19] and in experiment [20] was “inactive” throughout.

With `CC(=O)[C@@H]1CC[C@@H]2[C@@H]3C[C@H](C)C4=CC(=O)CC[C@@]4(C)[C@H]3[C@H](O)C[C@]21C`, the Potency entry in [1], in [2], in experiment [3], in experiment [4], in [5] and in experiment [6] was “inactive” each time. The Potency result in experiment [7], in [8], in experiment [9], in experiment [10], in experiment [11] and in [12] was “inactive” each time. In addition, the Potency entry in experiment [13], in experiment [14], in experiment [15], in experiment [16], in experiment [17] and in experiment [18] was “inactive” in each case. Moreover, the Potency entry in experiment [19] and in experiment [20] was “inactive” in each case.

In the case of `C#C[C@@]1(O)CC[C@@H]2[C@@H]3CCC4=C(CCC(=O)C4)[C@H]3CC[C@]21C`, the Potency result in experiment [1] is “inactive”.

For the compound `CC(=O)OCC(=O)[C@@]1(O)CC[C@@H]2[C@H]3CCC4=CC(=O)C=C[C@]4(C)[C@]3(F)[C@@H](O)C[C@@]21C`, the Potency entry in experiment [1], in [2], in experiment [3], in experiment [4], in experiment [5] and in experiment [6] was “inactive” throughout. The Potency entry in experiment [7], in experiment [8], in experiment [9], in [10], in experiment [11] and in experiment [12] was “inactive” throughout. Also, the Potency result in experiment [13], in [14], in experiment [15], in [16], in experiment [17] and in [18] was “inactive” each time. Moreover, the Potency entry in experiment [19] and in experiment [20] was “inactive” throughout.

Consider `C[C@H]1CC[C@]2(OC1)O[C@@H]1C[C@@H]3[C@@H]4CC[C@H]5C[C@@H](O)CC[C@]5(C)[C@@H]4CC(=O)[C@@]3(C)[C@H]1[C@@H]2C`, for which the Potency result in experiment [2], in experiment [3], in experiment [4], in experiment [5], in experiment [6] and in experiment [7] was “inactive” each time. The Potency result in experiment [8], in experiment [9], in experiment [10], in [11], in experiment [12] and in [13] was “inactive” each time. Besides, the Potency entry in [14], in [15], in [16], in experiment [17], in [18] and in experiment [19] was “inactive” in each case. Further, in experiment [20], the Potency result is “inactive”.

For the compound `C[C@@H](C(=O)O)c1ccc(C(=O)c2ccccc2)s1`, the Potency result in experiment [1], in experiment [2], in experiment [3], in experiment [4], in experiment [5] and in experiment [6] was “inactive” each time. For the same compound, the Potency entry in [7], in experiment [8], in experiment [9], in experiment [10], in experiment [11] and in [12] was “inactive” each time. In addition, the Potency result in experiment [13], in [14], in experiment [15], in experiment [16], in experiment [17] and in [18] was “inactive” each time. The Potency entry in experiment [19] and in [20] was “inactive” in each case.

Consider `COC(=O)C1=C(C)NC(C)=C(C(=O)OC(C)C)[C@H]1c1cccc2nonc12`, for which the Potency result in experiment [1], in experiment [5], in experiment [6], in [7], in experiment [9] and in experiment [10] was “inactive” each time. Besides, the Potency entry in experiment [13], in [14], in [16], in [17], in experiment [18] and in [19] was “inactive” in each case. The Potency in experiment [15] was 3.16 µM (active).

Consider `CCC[C@@H]1O[C@@H]2C[C@@H]3[C@H]4CCC5=CC(=O)C=C[C@@]5(C)[C@H]4[C@H](O)C[C@@]3(C)[C@@]2(C(=O)CO)O1`, for which the Potency result in experiment [1] and in [11] was “inactive” in each case. The Potency is 7.94 µM (active) in [2]; 7.08 µM (active) in experiment [3]; 10 µM (active) in experiment [6]; 8.91 µM (active) in experiment [8]; 11.2 µM (active) in experiment [9]; 12.6 µM (active) in experiment [13]. Further, the Potency in experiment [16] is 8.91 µM (active); in experiment [20], 7.94 µM (active).

For the compound `C[C@H](C(=O)O)c1cccc(Oc2ccccc2)c1`, the Potency result in [1], in experiment [2], in experiment [3], in experiment [4], in [5] and in experiment [6] was “inactive” each time. The Potency result in [7], in experiment [8], in [9], in [10], in experiment [11] and in experiment [12] was “inactive” in each case. In addition, the Potency result in [13], in [14], in experiment [15], in experiment [16], in experiment [17] and in experiment [18] was “inactive” in each case. In addition, the Potency entry in experiment [19] and in experiment [20] was “inactive” each time.

Turning to `CC[C@H](Cc1c(I)cc(I)c(N)c1I)C(=O)O`, the Potency result in [1], in experiment [2], in experiment [3], in experiment [4], in experiment [5] and in experiment [6] was “inactive” each time. Further, the Potency result in experiment [7], in experiment [8], in experiment [9], in experiment [10], in experiment [11] and in [12] was “inactive” each time. The Potency entry in experiment [13], in experiment [14], in [15], in [16], in [17] and in experiment [18] was “inactive” each time. The Potency result in [19] and in [20] was “inactive” throughout.

For the compound `NS(=O)(=O)c1cc2c(cc1Cl)N[C@@H](CC1CCCC1)NS2(=O)=O`, the Potency entry in [2], in experiment [3], in experiment [4], in experiment [5], in [6] and in experiment [7] was “inactive” each time. Further, the Potency entry in [8], in experiment [9], in experiment [10], in [11], in [12] and in experiment [13] was “inactive” in each case. The Potency result in experiment [14], in experiment [15], in experiment [16], in experiment [17], in [18] and in [20] was “inactive” in each case.

Regarding `CC(=O)OCC(=O)[C@@]1(O)[C@H](C)C[C@@H]2[C@H]3CCC4=CC(=O)C=C[C@]4(C)[C@]3(F)[C@@H](O)C[C@@]21C`, the Potency entry in [2], in experiment [3], in experiment [4], in [5], in experiment [6] and in experiment [7] was “inactive” each time. Further, the Potency result in [8], in experiment [9], in experiment [10], in [11], in experiment [12] and in [13] was “inactive” in each case. For the same compound, the Potency entry in experiment [14], in [15], in experiment [16], in experiment [17], in experiment [18] and in [19] was “inactive” each time. In addition, in experiment [20], the Potency entry is “inactive”.

(Values after PubChem BioAssay (NCATS).)
